Drawing on ChEMBL document CHEMBL5724796, “Tm Shift (DSF) assay results for EUbOPEN Chemogenomics Library” (2024), this text covers ΔTm for 16 compounds.

Common to all, as to conditions: Compound concentration 20.0 uM
In assay [1] the target is Tyrosine-protein kinase ABL1 (Homo sapiens) (UniProt P00519).
Assay [2] has as its target Bromodomain-containing protein 4 (Homo sapiens) (UniProt O60885).
Assay [3] has as its target Cyclin-dependent kinase 2 (Homo sapiens) (UniProt P24941).
Assay [4] has as its target Casein kinase I isoform delta (Homo sapiens) (UniProt P48730).
Assay [5] has as its target Glycogen synthase kinase-3 beta (Homo sapiens) (UniProt P49841).
Assay [6] has as its target Mitogen-activated protein kinase 1 (Homo sapiens) (UniProt P28482).
The target of assay [7] is T1, Aurora kinase A (Homo sapiens) (UniProt O14965).
T1 sequence (whole entry): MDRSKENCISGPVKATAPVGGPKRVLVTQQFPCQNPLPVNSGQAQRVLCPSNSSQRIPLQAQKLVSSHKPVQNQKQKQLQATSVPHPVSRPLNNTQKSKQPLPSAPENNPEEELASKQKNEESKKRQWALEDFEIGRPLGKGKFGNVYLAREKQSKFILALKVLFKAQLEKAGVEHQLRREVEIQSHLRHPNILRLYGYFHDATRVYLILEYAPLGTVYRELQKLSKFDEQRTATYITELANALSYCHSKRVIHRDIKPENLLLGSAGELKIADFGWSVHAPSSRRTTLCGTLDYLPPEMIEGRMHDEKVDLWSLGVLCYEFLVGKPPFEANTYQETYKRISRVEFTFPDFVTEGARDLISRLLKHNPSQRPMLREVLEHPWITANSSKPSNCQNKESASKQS

In assay [8] the target is T2, Transcription intermediary factor 1-alpha (Homo sapiens) (UniProt O15164).
T2 sequence (whole entry): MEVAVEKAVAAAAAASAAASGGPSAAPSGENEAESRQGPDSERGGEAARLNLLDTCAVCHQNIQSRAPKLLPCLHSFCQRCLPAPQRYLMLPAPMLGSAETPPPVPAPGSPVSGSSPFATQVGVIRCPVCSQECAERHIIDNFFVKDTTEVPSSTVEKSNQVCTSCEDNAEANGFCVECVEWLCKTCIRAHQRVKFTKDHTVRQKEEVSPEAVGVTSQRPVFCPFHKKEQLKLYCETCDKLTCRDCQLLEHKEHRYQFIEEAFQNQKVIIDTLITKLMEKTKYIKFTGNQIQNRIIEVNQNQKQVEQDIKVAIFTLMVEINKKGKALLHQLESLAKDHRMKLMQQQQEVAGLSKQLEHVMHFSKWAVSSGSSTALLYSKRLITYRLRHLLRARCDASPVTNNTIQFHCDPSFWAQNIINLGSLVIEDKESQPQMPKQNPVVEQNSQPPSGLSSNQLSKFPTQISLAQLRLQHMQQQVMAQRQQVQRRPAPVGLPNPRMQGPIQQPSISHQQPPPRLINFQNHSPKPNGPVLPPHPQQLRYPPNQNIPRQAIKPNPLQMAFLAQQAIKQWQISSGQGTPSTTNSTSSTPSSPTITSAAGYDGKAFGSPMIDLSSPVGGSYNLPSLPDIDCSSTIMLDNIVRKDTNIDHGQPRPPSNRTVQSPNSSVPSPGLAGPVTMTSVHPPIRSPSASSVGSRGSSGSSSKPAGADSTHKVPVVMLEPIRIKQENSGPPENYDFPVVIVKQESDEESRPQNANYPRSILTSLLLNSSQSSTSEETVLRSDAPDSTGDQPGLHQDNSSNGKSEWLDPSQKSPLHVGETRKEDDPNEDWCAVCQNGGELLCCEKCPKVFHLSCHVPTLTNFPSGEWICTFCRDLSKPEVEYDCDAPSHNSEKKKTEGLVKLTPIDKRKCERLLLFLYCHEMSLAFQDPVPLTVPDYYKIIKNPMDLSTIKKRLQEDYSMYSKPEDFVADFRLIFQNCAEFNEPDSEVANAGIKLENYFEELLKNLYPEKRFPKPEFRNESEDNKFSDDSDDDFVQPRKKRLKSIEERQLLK

“And” between values parts separate entries of the source, which are not always exact repeats. Equal entries are not always repeated.

As a reminder, the ΔTm is the shift of the melting midpoint relative to a reference.

Sequence of Casein kinase I isoform delta (Homo sapiens) (P48730 whole entry, looked up, canonical isoform): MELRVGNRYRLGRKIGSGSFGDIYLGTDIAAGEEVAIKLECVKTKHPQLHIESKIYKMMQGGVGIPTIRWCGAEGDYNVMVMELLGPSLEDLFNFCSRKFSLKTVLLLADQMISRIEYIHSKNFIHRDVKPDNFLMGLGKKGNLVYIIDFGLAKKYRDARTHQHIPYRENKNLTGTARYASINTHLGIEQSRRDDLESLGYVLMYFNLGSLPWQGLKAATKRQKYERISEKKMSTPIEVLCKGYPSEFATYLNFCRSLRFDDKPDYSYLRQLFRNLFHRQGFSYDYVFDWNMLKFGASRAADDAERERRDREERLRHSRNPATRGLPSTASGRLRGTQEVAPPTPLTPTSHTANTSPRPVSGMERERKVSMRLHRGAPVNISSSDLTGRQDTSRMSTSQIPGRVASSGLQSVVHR
Sequence of Glycogen synthase kinase-3 beta (Homo sapiens) (P49841 whole entry, looked up): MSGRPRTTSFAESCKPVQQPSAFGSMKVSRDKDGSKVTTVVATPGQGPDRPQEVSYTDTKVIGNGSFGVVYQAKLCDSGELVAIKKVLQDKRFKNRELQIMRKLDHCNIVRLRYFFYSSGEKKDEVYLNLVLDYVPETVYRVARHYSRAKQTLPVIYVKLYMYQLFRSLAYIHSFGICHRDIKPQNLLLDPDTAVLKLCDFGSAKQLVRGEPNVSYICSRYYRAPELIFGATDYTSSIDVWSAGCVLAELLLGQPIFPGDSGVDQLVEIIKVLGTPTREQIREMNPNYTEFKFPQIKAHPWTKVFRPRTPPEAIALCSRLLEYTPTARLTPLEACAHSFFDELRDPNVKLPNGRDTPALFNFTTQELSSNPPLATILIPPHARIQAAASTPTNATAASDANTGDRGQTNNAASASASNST
Sequence of Mitogen-activated protein kinase 1 (Homo sapiens) (P28482 whole entry): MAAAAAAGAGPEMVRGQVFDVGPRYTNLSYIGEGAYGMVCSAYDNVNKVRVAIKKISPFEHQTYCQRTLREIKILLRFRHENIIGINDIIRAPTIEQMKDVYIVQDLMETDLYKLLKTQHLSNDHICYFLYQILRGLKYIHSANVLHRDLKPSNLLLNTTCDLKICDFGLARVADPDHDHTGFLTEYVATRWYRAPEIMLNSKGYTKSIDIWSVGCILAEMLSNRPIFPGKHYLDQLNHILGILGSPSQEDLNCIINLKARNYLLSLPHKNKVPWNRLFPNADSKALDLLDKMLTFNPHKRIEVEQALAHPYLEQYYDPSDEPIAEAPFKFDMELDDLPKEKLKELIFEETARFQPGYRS
Sequence of Tyrosine-protein kinase ABL1 (Homo sapiens) (P00519 whole entry): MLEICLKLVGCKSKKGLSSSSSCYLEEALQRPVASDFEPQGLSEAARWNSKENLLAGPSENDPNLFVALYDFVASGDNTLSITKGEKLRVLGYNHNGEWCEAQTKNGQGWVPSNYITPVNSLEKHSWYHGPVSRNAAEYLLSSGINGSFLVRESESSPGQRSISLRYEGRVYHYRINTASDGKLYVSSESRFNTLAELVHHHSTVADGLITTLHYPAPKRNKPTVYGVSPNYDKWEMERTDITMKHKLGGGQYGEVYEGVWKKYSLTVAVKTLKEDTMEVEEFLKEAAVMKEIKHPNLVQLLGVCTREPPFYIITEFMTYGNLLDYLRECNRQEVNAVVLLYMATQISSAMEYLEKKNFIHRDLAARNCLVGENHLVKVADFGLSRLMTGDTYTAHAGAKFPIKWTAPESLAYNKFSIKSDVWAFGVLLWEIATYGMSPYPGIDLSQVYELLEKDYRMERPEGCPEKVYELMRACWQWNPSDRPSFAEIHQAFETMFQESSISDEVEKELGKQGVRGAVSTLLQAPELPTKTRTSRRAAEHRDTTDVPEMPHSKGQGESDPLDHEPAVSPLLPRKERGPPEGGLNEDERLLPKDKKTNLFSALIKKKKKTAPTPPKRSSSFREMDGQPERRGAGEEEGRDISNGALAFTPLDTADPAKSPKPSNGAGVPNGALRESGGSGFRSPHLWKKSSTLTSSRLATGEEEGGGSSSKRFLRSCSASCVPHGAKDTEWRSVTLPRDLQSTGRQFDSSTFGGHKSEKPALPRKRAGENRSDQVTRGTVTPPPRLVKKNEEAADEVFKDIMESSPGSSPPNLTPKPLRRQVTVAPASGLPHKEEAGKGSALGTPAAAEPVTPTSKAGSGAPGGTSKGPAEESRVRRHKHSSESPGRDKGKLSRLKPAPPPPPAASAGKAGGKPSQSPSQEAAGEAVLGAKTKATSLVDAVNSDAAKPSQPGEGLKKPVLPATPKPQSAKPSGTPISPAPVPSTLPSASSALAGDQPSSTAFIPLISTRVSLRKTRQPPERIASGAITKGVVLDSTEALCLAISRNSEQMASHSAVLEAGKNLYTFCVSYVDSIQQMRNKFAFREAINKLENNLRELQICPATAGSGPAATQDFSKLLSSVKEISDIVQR

For `CCC(=O)N[C@H]1CC[C@@H](C(=O)N(C)c2ccc(-c3nc4ccccc4o3)cc2)C1`, the ΔTm was 0.54 °C in assay [1]; 0.67 °C in assay [2]; -0.03 °C in assay [3]; 0.1 °C in assay [4]; -0.48 °C in assay [5]; -0.17 °C in assay [6]. For the same compound, the ΔTm in assay [7] was -0.05 °C; in assay [8], -0.29 °C.
In the case of `O=C(CCCCCCNC(=O)c1cnc(N(c2ccccc2)c2ccccc2Cl)nc1)NO`, the ΔTm in assay [1] was 0.43 °C; in assay [2], -2.47 °C; in assay [3], 0.09 °C; in assay [4], 0.15 °C; in assay [5], -0.06 °C; in assay [6], -0.04 °C. Moreover, the results for the shift in melting temperature (ΔTm) in assay [7] and in assay [8] were -0.63 °C and -0.75 °C, respectively.
For `Cc1cc(-c2ccc3nc(C4CCOCC4)n(CCOC(F)(F)F)c3c2)cn(C)c1=O`, the shift in melting temperature (ΔTm) in assay [1] is 0.26 °C; in assay [2], 10.3 °C; in assay [3], 0.15 °C; in assay [4], 0.13 °C; in assay [5] it was -0.07 °C; in assay [6], -0.47 °C. The ΔTm is -0.36 °C in assay [7] and -0.3 °C in assay [8].
Consider `CC1(C)CC[C@]2(C(=O)O)CC[C@]3(C)C(=CC[C@@H]4[C@@]5(C)C=C(O)C(=O)C(C)(C)[C@@H]5CC[C@]43C)[C@@H]2C1`, for which the ΔTm in assay [1] is 0.5 °C; in assay [2] it was -3.51 °C; in assay [3], -0.16 °C; in assay [4] it was -1.03 °C; in assay [5], -1.79 °C; in assay [6] it was -3.78 °C. Moreover, the shift in melting temperature (ΔTm) in assay [7] was -4.25 °C; in assay [8], 0.88 °C.
Consider `Cc1cc(/N=N/c2ccc3c(c2)CCC(=O)N3)c(N)cc1O`, for which the ΔTm in assay [1] is 2.28 °C; in assay [2], -0.4 °C; in assay [3], -0.28 °C; in assay [4] it was 0.68 °C; in assay [5], -0.3 °C; in assay [6], 0.09 °C. Also, the ΔTm was -0.6 °C in assay [7] and -0.66 °C in assay [8].
As for `CCN(CC)C(=O)/C(C#N)=C/c1cc(O)c(O)c([N+](=O)[O-])c1`, the thermal shift (ΔTm) is 0.3 °C in assay [1]; 0.45 °C in assay [2]; 0.11 °C in assay [3]; -0.1 °C in assay [4]; -0.28 °C in assay [5]; 0.32 °C in assay [6]. Moreover, the ΔTm in assay [7] is -0.58 °C; in assay [8], 0.24 °C.
Take `Cc1[nH]c2c(N3CCO[C@H](CO)C3)c(C#N)c(C(F)(F)F)nc2c1Cl`: the ΔTm was 0.59 °C in assay [1]; -1.62 °C in assay [2]; 1.92 °C in assay [3]; 0.2 °C in assay [4]; 1.93 °C in assay [5]; 1.85 °C in assay [6]. In addition, the values for the ΔTm in assay [7] and in assay [8] were -1.95 °C and -1.25 °C, respectively.
As to `O=C(C=Cc1ccc(O)cc1)c1ccc(O)cc1O`, the shift in melting temperature (ΔTm) in assay [1] came out at 6.6 °C; in assay [2], 1.51 °C; in assay [3], 1.64 °C; in assay [4], 1.31 °C; in assay [5] it was 2.87 °C; in assay [6], 1.33 °C. Also, the ΔTm in assay [7] is 1.81 °C; in assay [8], -0.03 °C.
`COc1ccccc1S(=O)(=O)Nc1ccc2c(c1)CN(C)C(=O)N2`: the thermal shift (ΔTm) in assay [1] was 0.3 °C; in assay [3], 0.12 °C; in assay [4], -0.3 °C; in assay [5] it was -0.34 °C; in assay [6] it was 0.22 °C; in assay [7] it was -2.31 °C. The shift in melting temperature (ΔTm) in assay [8] is -0.41 °C.
In the case of `CC(C)Cc1nn(C)c(=O)c2c(SCCCO)n(Cc3cccc4ccccc34)cc12`, the ΔTm is -3.82 °C and -3.97 °C in assay [1]; -4.1 °C and -4.31 °C in assay [2]; -0.96 °C and -1.96 °C in assay [3]; -8.7 °C and -11.7 °C in assay [4]; -0.77 °C and -4.36 °C in assay [5]; -2.79 °C and -2.11 °C in assay [7]. The shift in melting temperature (ΔTm) in assay [8] was -0.87 °C and 0.82 °C.
Take `CC(C)N(C[C@H]1O[C@@H](n2cnc3c(N)ncnc32)[C@H](O)[C@@H]1O)[C@H]1C[C@@H](CCc2nc3cc(C(C)(C)C)ccc3[nH]2)C1`: the ΔTm in assay [1] is 0.52 °C; in assay [2], -1.59 °C; in assay [3], 0.63 °C; in assay [4], 0.57 °C; in assay [5], -0.47 °C; in assay [6], -0.02 °C. Moreover, the values for the ΔTm in assay [7] and in assay [8] were 0.32 °C and -0.97 °C, respectively.
For the compound `CSc1cccc(Nc2ncc3cc(-c4c(Cl)cccc4Cl)c(=O)n(C)c3n2)c1`, the thermal shift (ΔTm) is -0.42 °C in assay [2]; 0.94 °C in assay [3]; 0.35 °C in assay [4]; -1 °C in assay [6]; -0.33 °C in assay [7].
On to `COc1ccc(/C=C/C(=O)NO)c(-c2ccc(-c3ccccc3)cc2)c1`, for which the ΔTm is -1.93 °C in assay [1]; 2.27 °C in assay [2]; 0.43 °C in assay [3]; -0.46 °C in assay [4]; 3.08 °C in assay [5]; -9.33 °C in assay [6]. The results for the ΔTm in assay [7] and in assay [8] were 2.77 °C and 3.31 °C, respectively.
Turning to `COc1cc2/c(=N/c3ccc(Br)cc3F)nc[nH]c2cc1OCC1CCN(C)CC1`, the ΔTm in assay [2] is -0.83 °C; in assay [3] it was 0.52 °C; in assay [4] it was 1.25 °C; in assay [5] it was -0.61 °C; in assay [6], 0.07 °C; in assay [8], -1.14 °C.
On to `Cc1nc(Nc2ncc(C(=O)Nc3c(C)cccc3Cl)s2)cc(N2CCN(CCO)CC2)n1`, for which the thermal shift (ΔTm) is -1.33 °C in assay [2]; 0.19 °C in assay [3]; 1.36 °C in assay [4]; -0.52 °C in assay [5]; -0.01 °C in assay [6]; 4.44 °C in assay [7]. In assay [8], the ΔTm was -0.67 °C.
Take `CC(C)(C)OC(=O)Nc1ccc(-c2cc(C(=O)NCCCCCCC(=O)NO)no2)cc1`: the ΔTm in assay [1] was -1.36 °C; in assay [2], 0 °C; in assay [3], -1.64 °C; in assay [4], -3.22 °C; in assay [5], 0 °C; in assay [6], 0 °C. Moreover, the ΔTm is -4.92 °C in assay [7] and -2.07 °C in assay [8].
